Drawing on PubChem BioAssay (NCI), this text covers growth inhibition for six molecules.

Structures are written as SMILES. Compounds without any hit were thinned out: in the full panel of roughly 79,000, 15% have a hit. Unmarked numbers belong to inactive results. Active and inactive are the calls of the source. No stated cut-off is given here; in the data, active means growth inhibition above about 70%; inactive means the rest.

Assay [1] in a line: NCI Yeast Anticancer Drug Screen. Data for the rad50 strain (AID 155).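 Further: 0% = growth of vehicle-only cultures of the same strain.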 The note with it: S. cerevisiae rad50 strain growth inhibition, active compounds read high. The gist of the method:
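A DNA repair-deficient yeast mutant serves as the test organism; compound-induced growth inhibition is calculated against vehicle-treated cells.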

Assay [2] can be described thus: NCI Yeast Anticancer Drug Screen. Data for the mec2-1 strain (AID 157). The note with it: S. cerevisiae mec2-1 strain, active compounds read high. The gist of the method:
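Vehicle-treated cultures served as reference for growth inhibition of compound-exposed mec2-1 yeast.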

Assay [3] can be described thus: NCI Yeast Anticancer Drug Screen. Data for the sgs1 mgt1 strain (AID 161).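 Further: 0% = growth of cultures given vehicle only.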 The note with it: S. cerevisiae sgs1 mgt1 strain, active compounds read high. The gist of the method: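 Mutant yeast exposed to compound; growth scored against vehicle-only wells.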
Assay [4] in a line: NCI Yeast Anticancer Drug Screen. Data for the cln2 rad14 strain (AID 165).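 Further: 0% = growth equal to vehicle treated cultures.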 Particulars: S. cerevisiae cln2 rad14 strain, active compounds read high. The gist of the method: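 Each compound was tested on cln2 rad14 yeast. Inhibition of growth was calculated against vehicle-exposed controls.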
Assay [5] can be described thus: NCI Yeast Anticancer Drug Screen. Data for the bub3 strain (AID 167). The note with it: S. cerevisiae bub3 mutant strain, active compounds read high. The gist of the method: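 Inhibition values come from growth of compound-treated mutant yeast normalised to vehicle-treated controls.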
Assay [6] in a line: NCI Yeast Anticancer Drug Screen. Data for the mlh1 rad18 strain (AID 175). Particulars: S. cerevisiae mlh1 rad18 strain growth inhibition, active compounds read high. Summed up:
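Vehicle-treated cultures served as the reference for growth inhibition in a yeast strain carrying DNA damage repair alterations exposed to each compound.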

Setting [7] is: at 5.0 µM (retest, dose inferred, filed as 0.5).
Where [8] appears, read: at 50.0 µM (retest, dose inferred, filed as 5.0).

For the molecule `CCC[CH2][Sn]([CH2]CCC)([O]C(=O)c1cc(F)cc(F)c1)[O][Sn]([CH2]CCC)([CH2]CCC)[O]C(=O)c1cc(F)cc(F)c1`, the growth inhibition in assay [1] (setting [7]) is 48%; in assay [1] (setting [8]) it was 88% (active); in assay [1] (at 50.0 µM) it was 83% (active); in assay [2] (setting [7]) it was 57%; in assay [2] (setting [8]), 97% (active); in assay [2] (at 50.0 µM), 88.7% (active). The growth inhibition is 40% in assay [3] (setting [7]); 95% (active) in assay [3] (setting [8]); 89.7% (active) in assay [3] (at 50.0 µM); 30% in assay [4] (setting [7]); 88% (active) in assay [4] (setting [8]); 85.8% (active) in assay [4] (at 50.0 µM). Besides, the growth inhibition was 49% in assay [5] (setting [7]); 99% (active) in assay [5] (setting [8]); 89% (active) in assay [5] (at 50.0 µM); 44% in assay [6] (setting [7]); 96% (active) in assay [6] (setting [8]); 87.7% (active) in assay [6] (at 50.0 µM).

Turning to `O=C(C[n+]1ccccc1Cl)c1ccc(Oc2ccc(C(=O)C[n+]3ccccc3Cl)cc2)cc1`, the growth inhibition in assay [1] (setting [7]) was -34%; in assay [1] (setting [8]), 0%; in assay [1] (at 50.0 µM), 90.6% (active); in assay [2] (setting [7]), -5%; in assay [2] (setting [8]), -18%; in assay [2] (at 50.0 µM) it was 83.2% (active). The growth inhibition in assay [3] (setting [7]) was -11%; in assay [3] (setting [8]), -11%; in assay [3] (at 50.0 µM) it was 30.5%; in assay [4] (setting [7]), -14%; in assay [4] (setting [8]) it was -15%; in assay [4] (at 50.0 µM), 91.9% (active). For the same molecule, the growth inhibition in assay [5] (setting [7]) is -40%; in assay [5] (setting [8]) it was -28%; in assay [5] (at 50.0 µM) it was 89% (active); in assay [6] (setting [7]) it was -33%; in assay [6] (setting [8]), -48%; in assay [6] (at 50.0 µM), 80.7% (active).

Take `Cc1cc(C)c(O)c(C2CC3CCC2(C)C3(C)C)c1` (stereo not drawn): the growth inhibition in assay [1] (setting [7]) was 2%; in assay [1] (setting [8]), 87% (active); in assay [1] (at 50.0 µM), 95.6% (active); in assay [2] (setting [7]), 1%; in assay [2] (setting [8]) it was 92% (active); in assay [2] (at 50.0 µM) it was 95% (active). Further, the growth inhibition was 5% in assay [3] (setting [7]); 91% (active) in assay [3] (setting [8]); 95.8% (active) in assay [3] (at 50.0 µM); 4% in assay [4] (setting [7]); 91% (active) in assay [4] (setting [8]); 95.2% (active) in assay [4] (at 50.0 µM). The growth inhibition in assay [5] (setting [7]) was 7%; in assay [5] (setting [8]), 92% (active); in assay [5] (at 50.0 µM), 96.5% (active); in assay [6] (setting [7]), -1%; in assay [6] (setting [8]), 94% (active); in assay [6] (at 50.0 µM), 95.5% (active).

Regarding `C(=C\c1cccc2ccccc12)/c1ccncc1`, the growth inhibition in assay [1] (setting [7]) is 8%; in assay [1] (setting [8]), 97% (active); in assay [1] (at 50.0 µM), 98.9% (active); in assay [2] (setting [7]) it was -19%; in assay [2] (setting [8]), 99% (active); in assay [2] (at 50.0 µM) it was 99.2% (active). Moreover, the growth inhibition in assay [3] (setting [7]) is -14%; in assay [3] (setting [8]) it was 98% (active); in assay [3] (at 50.0 µM) it was 99.2% (active); in assay [4] (setting [7]), -2%; in assay [4] (setting [8]), 96% (active); in assay [4] (at 50.0 µM), 99% (active). The growth inhibition was 4% in assay [5] (setting [7]); 97% (active) in assay [5] (setting [8]); 98.5% (active) in assay [5] (at 50.0 µM); -11% in assay [6] (setting [7]); 98% (active) in assay [6] (setting [8]); 99.1% (active) in assay [6] (at 50.0 µM).

As to `CC(C)OC(=O)c1ccc(CCC2=CC(=O)C=CC2=O)cc1`, the growth inhibition in assay [1] (setting [7]) was 34%; in assay [1] (setting [8]) it was 89% (active); in assay [1] (at 50.0 µM), 81.1% (active); in assay [2] (setting [7]), 53%; in assay [2] (setting [8]), 99% (active); in assay [2] (at 50.0 µM) it was 77.2% (active). The growth inhibition in assay [3] (setting [7]) was 86% (active); in assay [3] (setting [8]), 94% (active); in assay [3] (at 50.0 µM), 87.3% (active); in assay [4] (setting [7]), 76% (active); in assay [4] (setting [8]), 91% (active); in assay [4] (at 50.0 µM), 61.7%. For the same molecule, the growth inhibition in assay [5] (setting [7]) was 92% (active); in assay [5] (setting [8]), 95% (active); in assay [5] (at 50.0 µM), 87.4% (active); in assay [6] (setting [7]), 66%; in assay [6] (setting [8]), 98% (active); in assay [6] (at 50.0 µM), 79.2% (active).

Consider `OC(OC/C(I)=C(/I)COC(O)C(Cl)(Cl)Cl)C(Cl)(Cl)Cl` (stereo not drawn), for which the growth inhibition is 28% in assay [1] (setting [7]); 96% (active) in assay [1] (setting [8]); 97.2% (active) in assay [1] (at 50.0 µM); 34% in assay [2] (setting [7]); 94% (active) in assay [2] (setting [8]); 96.9% (active) in assay [2] (at 50.0 µM). The growth inhibition is -2% in assay [3] (setting [7]); 86% (active) in assay [3] (setting [8]); 94.8% (active) in assay [3] (at 50.0 µM); -10% in assay [4] (setting [7]); 70% (active) in assay [4] (setting [8]); 76.7% (active) in assay [4] (at 50.0 µM). The growth inhibition in assay [5] (setting [7]) was 1%; in assay [5] (setting [8]), 94% (active); in assay [5] (at 50.0 µM), 93.1% (active); in assay [6] (setting [7]), 13%; in assay [6] (setting [8]), 95% (active); in assay [6] (at 50.0 µM), 97.1% (active).
